Assay outcomes deposited in PubChem by National Center for Advancing Translational Sciences (NCATS).
Sampled rows, rich in hits. Any-hit rate of the full collection: about 3.9%.
ATXN2 expr inh = reduces ATXN2 reporter expression in HEK-293 cells; HEK-293 ATXN2-luciferase reporter, luminescence, 24 h; AID 1745845; 360,000 tested, 0.72% active; Potency, µM (top dose mostly 57 µM), inactives show at the top dose activity change, negative = inhibition, usual class: inhibitors; note: % is set by controls: 0 for no effect and ±100 for the full control effect; nearly all actives have a fitted effect of over 55% in size
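ATXN2-luciferase reporter cells (luciferase flanked by upstream and downstream ATXN2 gene portions) were treated 24 h at 37 °C with compounds at up to 57 uM. SteadyGlo luminescence gave expression; GF-AFC fluorescence gave viability.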
TGFb SMAD3 inh = inhibitors of TGF-b signaling; HepG2 CAGA-GFP TGF-b/SMAD3 reporter, GFP fluorescence, 18 h; TGF-beta stimulated, 500 pg/mL final; Potency, µM (doses to about 46.1 µM), without a hit: top-dose activity, negative = inhibition, hits mostly inhibitors; 410,000 tested, 1.2% active; note: % is set by controls: 0 for no effect and ±100 for the full control effect; nearly all actives have a fitted effect of over 65% in size
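HEPG2 CAGA-GFP, 1000 cells/well; 2 h settle, 37 C; cpd via pin tool; TGF-b 500 pg/mL final; 18 h, 37 C; GFP imaging ex488/em500-530; %Activity normalised to -TGF-b and +DMSO controls; CRC fit, curve class.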
HT1080NT lethal = kills 2HG-producing HT-1080-NT fibrosarcoma cells; HT-1080-NT fibrosarcoma viability, CellTiter-Glo ATP luminescence, 48 h; Potency, µM (doses to about 46.1 µM), without a hit: at the top dose activity, negative = less viability, actives largely listed as cytotoxic; 360,000 tested, 1.6% active;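 note: NT is the 2HG producing partner of a matched IDH1 knockdown line; 0% = DMSO-treated cells and -100% = media-only wells without cells; nearly all actives have a fitted effect of over 55% in size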
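HT-1080-NT; 750 cells/well; 5% FBS RPMI; 48 h compound, 37 degrees C; CellTiter-Glo luminescence; curve fitting and curve-class assignment.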
ATXN viability = reduces viability in counter-screen for ATXN expression inhibitors | 400,000 tested, 0.49% active | S2 cells (HEK-293 line with an ATXN2-luciferase reporter) viability, CellTiter-Fluor protease fluorescence, 24 h | Potency, µM (top dose mostly 56.7 µM), most hits filed as cytotoxic | AID 651635; note: nearly all actives have a fitted effect of over 40% in size
HT1080 IDH1KD tx = toxicity to HT-1080 IDH1 knockdown cells (counter line); HT-1080 IDH1 knockdown viability, ATP luminescence, 48 h; Potency, µM (series often up to 46.1 µM), without a hit: at the top dose activity, negative = toxicity, hits mostly cytotoxic; 360,000 tested, 2% active; AID 686971;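 note: 0% = DMSO wells and -100% = cell-free medium wells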
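Knockdown cells (IDH1KD HT-1080) received compounds 2 h after plating at 750 cells/well and were kept 48 h at 37 °C in 5% FBS RPMI. A CellTiter-Glo luminescence read gave % activity for curve fitting.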
HepG2 viability = kills HepG2 cells in TGF-b inhibitor counter-screen; Potency, µM (titrated, usually from 46.1 µM), inactives show top-dose activity change, negative = cytotoxicity, most hits filed as cytotoxic; 410,000 tested, 0.76% active; HepG2 CAGA-GFP viability, ATP luminescence, 18 h
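HepG2 CAGA-GFP cells (1000/well, DMEM with 1% FBS) received compound, then TGF-beta at 500 pg/mL final, and were incubated 18 hours at 37 degrees C. Viability was read by CellTiter-Glo luminescence. Media-only wells were set as complete cell-killing and DMSO as no toxicity.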
Numbers without * were called inactive; i = inactive; ? = inconclusive; / = no result shown; [ ] = another dose, or the depositor's remark. Calls come from the whole dose curve; as a rule, active = well fitted curve in the direction sought with a large enough effect; inconclusive = small, poorly fitted or top-dose-only effect, or another doubt; inactive = no such curve, though single readings can be large; an effect the other way counts as inactive or inconclusive. Potency is the fitted concentration of half-maximal effect.

SMILES	ATXN2 expr inh	TGFb SMAD3 inh	HT1080NT lethal	ATXN viability	HT1080 IDH1KD tx	HepG2 viability
Cc1cccc(C(=O)Nc2nnc(SCC(=O)NCc3ccco3)s2)c1	4%	?	8%	i	3%	-13%
CCOC(=O)c1ccc(N2C(=O)c3n[nH]c(-c4cccs4)c3C2c2ccc(Cl)cc2Cl)cc1 (configuration not stated)	?	4.5µM*	/	?	/	-112%
CCCCCCCSc1cc(OC)c(CCNC)cc1OC	?	?	23µM*	?	-11%[9.24 µM]	-95%
CCN(CC)c1ccc2c(cc1=O)[C@@H](NC)CCc1cc(OC)c(OC)c(OC)c1-2	-15%	?	1.3µM*	?	?	-27%
O=c1[nH]c2ccccc2n1C1CCN(C(CCc2ccccc2)c2nnnn2-c2ccc3c(c2)OCCO3)CC1 (configuration not stated)	7.9µM*	?	13µM*	/	15µM*	-18%
CC(C)OP(=O)(OC(C)C)C(NC(=O)c1ccccc1Br)C(N)=O (configuration not stated)	14%	-1%	26%	i	-4%	-30%
Fc1ccc(C[n+]2c(-c3ccccc3)cc(-c3ccccc3)cc2-c2ccccc2)cc1	?	?	16µM*	?	18µM*	-5%
O=Cc1cn(CCCOc2ccccc2)c2ccccc12	0%	?	-1%	i	-10%	-23%
O=C(Oc1ccc([N+](=O)[O-])cc1)N1CCN(/[N+]([O-])=N/Oc2ccc([N+](=O)[O-])cc2[N+](=O)[O-])CC1	/	?	/	/	/	-107%
CC(Oc1ccc(Br)cc1)C(=O)N(Cc1nc(-c2ccccc2)no1)C(C)C (configuration not stated)	/	?	/	/	/	-27%
CC(NC(=O)Oc1cccc2ccccc12)c1ccccc1 (configuration not stated)	-5%	5%	-14%	i	-26%	-35%
NC(Cc1ccc(F)cc1)c1csc(Nc2cnccn2)n1 (configuration not stated)	10%	2%	?	i	-13%	-34%
CC/C(=C(\c1ccc(O)cc1)c1ccc(OCCN(C)C)cc1)c1ccccc1	?	?	16µM*	/	18µM*	-97%
COc1ccc(CNCCc2c[nH]c3ccccc23)c(OC)c1C	-31%	-29%	?	?	26µM*	-59%
O=C1NC(=O)C(=Cc2ccccc2OCCOc2ccc([N+](=O)[O-])cc2)C(=O)N1	20%	-3%	?	i	18µM*	-18%
N#Cc1ccc(Cn2cc(C=O)c3ccccc32)cc1	?	1.4µM*	-4%	i	-4%	-47%
CCN(CC)C(=O)c1ccc(NC(=O)CCn2nc(-c3ccc(C)cc3)c3ccccc3c2=O)cc1	/	0%	/	/	/	-22%
C1CN2CCC1CC2	8%	/	/	i	/	/
Cc1ccc(C(=O)c2cn(CC(=O)Nc3ccc(C(C)C)cc3)c3nc(C)ccc3c2=O)cc1	-2%	8%	/	?	/	3%
CCNC(=O)C1CCCN(C(=O)c2c(-c3ccccc3)noc2C)CC1 (configuration not stated)	13%	2%	15%	?	3%	6%
C[C@H]1CC[C@@H]2[C@@H](C)[C@H]3C(CC4C5CC=C6CC(O[C@@H]7O[C@H](CO)C(O[C@@H]8O[C@@H](C)[C@H](O)[C@@H](O)[C@H]8O)[C@H](O)[C@H]7O[C@@H]7O[C@@H](C)[C@H](O)[C@@H](O)[C@H]7O)CC[C@]6(C)C5CC[C@@]43C)N2C1 (some centres not stated)	/	14µM*	/	/	/	20µM*
CCCCCc1cc(O)c2c3c(c(=O)oc2c1)CN(C)CC3	-12%	?	4%	i	3%	10µM*
Cc1ccccc1CN1Cc2cnnn2-c2ccccc2C1C#N (configuration not stated)	?	?	8.2µM*	/	6.5µM*	-85%
C[n+]1ccc(-c2ccccc2)c2ccccc21	-14%	?	?	?	-26%	-18%
Cn1c(=O)oc2cc(S(=O)(=O)N3CCCc4ccccc43)ccc21	-20%	0%	6.5µM*	i	8.2µM*	-21%
SMILES	ATXN2 expr inh	TGFb SMAD3 inh	HT1080NT lethal	ATXN viability	HT1080 IDH1KD tx	HepG2 viability
O=c1[nH]c2ccccc2n1C1CCN(C(c2ccnc3ccccc23)c2nnnn2-c2ccc3c(c2)OCCO3)CC1 (configuration not stated)	0%	?	?	?	16µM*	5%
COC(=O)C12OCC34C(CC5C(C)=C(O)C(=O)CC5(C)C3C(O)C1O)OC(=O)C(OC(=O)/C=C(\C)C(C)C)C24 (configuration not stated)	-63%	-22%	?	?	0.026µM*	14%
C[n+]1c(-c2ccccc2)sc2ccccc21	/	-18%	-1%	?	-2%	-18%
Oc1ccc(-c2csc(-c3ccccc3)n2)cc1O	25%	?	11µM*	i	10µM*	-41%
O=c1[nH]c(=O)n(-c2ccccc2)c(O)c1/C=C1/C(c2ccccc2)=Nc2ccccc21	15%	-27%	4.1µM*	i	2.1µM*	-1%
CC(C)c1ccc(C(O)P(=O)(OCc2ccccc2)c2ccc(N(C)C)cc2)cc1 (configuration not stated)	-31%	?	-5%	?	-2%	-82%
CCCCCSc1cc(OC)c(CCNC)cc1OC	-12%	?	?	i	21µM*	10µM*
C=CC[C@]1(O)CC[C@H]2[C@@H]3CCC4=CC(=O)CCC4=C3C=C[C@@]21C	1%	/	/	i	/	/
O=Nc1c(-c2ccccc2)n(O)[n+]([O-])c1-c1ccccc1	/	-8%	9%	?	8%	-26%
CN1C(=O)C(=Cc2ccccc2OCc2ccc(C(=O)O)cc2)C(=O)N(C)C1=O	15%	-18%	-11%	i	2%	-11%
CCOC(=O)[C@]12Cc3cc(C)ccc3[C@H]1N(C(C)C)C(=O)c1ccccc12	?	/	12µM*	/	26µM*	/
Cc1cc(N2CCN(C(=O)c3ccco3)CC2)n2nc(-c3cccc(Cl)c3)cc2n1	20µM*	?	?	/	?	-22%
CCCCN(C)C(=O)c1oc2ccc(S(=O)(=O)N3CCCCCC3)cc2c1C	?	?	?	i	?	-47%
CCN(CC)Cc1c[nH]c2ccccc12	20%	-2%	-16%	i	-20%	-28%
CCOc1ccc(CC(=O)Nc2ccc3c(c2)N(C)C(=O)c2ccccc2S3)cc1OCC	-25%	-30%	/	?	/	-18%
COc1ccc(-n2cc(-c3ccccc3)c3c(N4CCN(CCO)CC4)ncnc32)cc1	?	?	16µM*	?	?	-70%
